According to PubChem BioAssay (NCI):
This is part of a sample that, as a whole, favours compounds with a hit. Of some 79,000 tested, about 15% had one in any assay. Calls of active or inactive are those of the source. No stated cut-off is given here; in the data, active means growth inhibition above about 70%; inactive means the rest.

What was measured:
[1] = NCI Yeast Anticancer Drug Screen. Data for the mec2-1 strain (AID 157); conditions: S. cerevisiae mec2-1 strain, hits give high values
How it was run: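 Strain: mec2-1 (DNA repair/cell cycle alteration). Compound exposure, then growth measured; inhibition expressed relative to vehicle.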

[2] = NCI Yeast Anticancer Drug Screen. Data for the rad14 strain (AID 159);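 further: 0% = growth of vehicle-treated control cultures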; conditions: S. cerevisiae rad14 strain growth inhibition, hits give high values
How it was run: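 A mutant yeast strain defective in DNA damage repair is treated with compound; inhibition of its growth is scored against untreated, vehicle-exposed cultures.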

[3] = NCI Yeast Anticancer Drug Screen. Data for the sgs1 mgt1 strain (AID 161);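 further: 0% = growth of cultures given vehicle only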; conditions: S. cerevisiae sgs1 mgt1 strain, hits give high values
How it was run: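 Genetically altered yeast, compound exposure, growth inhibition relative to vehicle.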

[4] = NCI Yeast Anticancer Drug Screen. Data for the CLN2oe strain (AID 163);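 further: 0% = growth of vehicle-only control cultures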; conditions: S. cerevisiae CLN2oe strain, hits give high values
How it was run: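 Growth of a genetically modified yeast strain is measured after compound exposure and compared with cultures given vehicle alone.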

[5] = NCI Yeast Anticancer Drug Screen. Data for the cln2 rad14 strain (AID 165);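 further: 0% = growth equal to vehicle treated cultures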; conditions: S. cerevisiae cln2 rad14 strain, hits give high values
How it was run: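 Compounds are applied to the cln2 rad14 yeast strain, and growth is then compared with that of vehicle-treated cultures to give inhibition.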

[6] = NCI Yeast Anticancer Drug Screen. Data for the wt2 strain (AID 169);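 further: 0% = growth of vehicle-treated yeast cultures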; conditions: S. cerevisiae wt2 strain growth inhibition, hits give high values
How it was run: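 This strain belongs to a panel of yeast strains with defined genetic alterations in DNA damage repair or cell cycle control. Compounds are applied, and growth inhibition is measured against vehicle-treated cultures.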

[7] = NCI Yeast Anticancer Drug Screen. Data for the mlh1 strain (AID 171);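 further: 0% = growth of vehicle-treated control cultures of the same strain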; conditions: S. cerevisiae mlh1 strain growth inhibition, hits give high values
How it was run: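 Growth of the mutant yeast strain after compound exposure, expressed as inhibition relative to vehicle-only controls.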

[8] = NCI Yeast Anticancer Drug Screen. Data for the sgs1 strain (AID 173);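 further: 0% = growth of vehicle-only control cultures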; conditions: S. cerevisiae sgs1 mutant, hits give high values
How it was run: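 Growth of a yeast strain bearing a defined genetic alteration is measured after compound treatment. Inhibition is expressed relative to vehicle-only controls.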

[9] = NCI Yeast Anticancer Drug Screen. Data for the mlh1 rad18 strain (AID 175); conditions: S. cerevisiae mlh1 rad18 strain growth inhibition, hits give high values
How it was run: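 Read-out is yeast growth inhibition, calculated against vehicle-only controls. The compound was applied to a strain engineered with DNA damage repair alterations.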

[10] = NCI Yeast Anticancer Drug Screen. Data for the rad18 strain (AID 177); conditions: S. cerevisiae rad18 mutant growth inhibition, hits give high values
How it was run: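 Growth of the mutant yeast strain after compound exposure, normalised to vehicle-only cultures.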

[11] = NCI Yeast Anticancer Drug Screen. Data for the rad52 strain (AID 147);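 further: 0% = growth of vehicle-treated control cultures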; conditions: S. cerevisiae rad52 mutant growth inhibition, hits give high values
How it was run: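 Compounds are applied to a genetically defined yeast strain lacking normal DNA damage repair, and inhibition of growth is expressed relative to cultures given vehicle only.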

[12] = NCI Yeast Anticancer Drug Screen. Data for the wt1 strain (AID 149);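 further: 0% = growth of vehicle-treated wt1 cultures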; conditions: S. cerevisiae wt1 strain (SPY 50644) growth inhibition, hits give high values
How it was run: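 Compounds are added to wt1 yeast cultures. Growth is then measured. Inhibition is expressed relative to vehicle-treated controls.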

[13] = NCI Yeast Anticancer Drug Screen. Data for the rad50EPP+ strain (AID 151);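 further: 0% = growth of vehicle-treated control cultures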; conditions: S. cerevisiae rad50 mutant strain, hits give high values
How it was run: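 Compounds were applied to the rad50EPP+ yeast strain, which bears a defined DNA repair alteration, and growth inhibition was determined relative to vehicle-treated cultures.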

[14] = NCI Yeast Anticancer Drug Screen. Data for the mgt1 strain (AID 153); conditions: S. cerevisiae mgt1 mutant growth inhibition, hits give high values
How it was run: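 Strain: mgt1 yeast, one of a set carrying defined DNA damage repair or cell cycle control alterations. Compound-treated growth compared with vehicle.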

[15] = NCI Yeast Anticancer Drug Screen. Data for the rad50 strain (AID 155);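 further: 0% = growth of vehicle-only cultures of the same strain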; conditions: S. cerevisiae rad50 strain growth inhibition, hits give high values
How it was run: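 Inhibition values express reduced yeast growth in compound-treated cultures relative to vehicle-treated controls.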

[16] = NCI Yeast Anticancer Drug Screen. Data for the bub3 strain (AID 167); conditions: S. cerevisiae bub3 mutant strain, hits give high values
How it was run: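 Steps: expose the mutant yeast strain to compound; grow alongside vehicle-treated cultures; measure growth; express inhibition against the vehicle cultures.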

[17] = at 5.0 µM (retest, dose inferred, filed as 0.5)
[18] = at 50.0 µM (retest, dose inferred, filed as 5.0)

Measured: growth inhibition

CCCCCCCCCC(=O)N(CCC)CCC
inactive: [1]; at 11.0 µM -15% | [2]; at 1.2 µM -9% | [2]; at 3.7 µM -6% | [2]; at 11.0 µM -15% | [2]; at 33.0 µM 29% | [3]; [17] -38% | [3]; [18] 56% | [4]; at 1.2 µM 3% | [4]; at 3.7 µM -2% | [4]; at 11.0 µM 0% | [4]; at 33.0 µM 45% | [5]; [17] 48% | [5]; [18] 65% | [6]; at 1.2 µM -5% | [6]; at 3.7 µM -2% | [6]; at 11.0 µM -10% | [6]; at 33.0 µM 49% | [7]; at 1.2 µM 2% | [7]; at 3.7 µM -15% | [7]; at 11.0 µM -13% | [7]; at 33.0 µM 41% | [8]; at 1.2 µM -4% | [8]; at 3.7 µM -9% | [8]; at 11.0 µM -17% | [10]; at 1.2 µM 15% | [10]; at 3.7 µM 21% | [10]; at 11.0 µM 15% | [10]; at 33.0 µM 68%
active: [1]; [17] 97% | [1]; at 33.0 µM 73% | [1]; [18] 98% | [1]; at 50.0 µM 93.3% | [1]; at 100.0 µM 97% | [2]; at 100.0 µM 97% | [3]; at 50.0 µM 92.9% | [4]; at 100.0 µM 98% | [5]; at 50.0 µM 91.1% | [6]; at 100.0 µM 97% | [7]; at 100.0 µM 96% | [8]; at 33.0 µM 73% | [8]; at 100.0 µM 98% | [9]; [17] 99% | [9]; [18] 99% | [9]; at 50.0 µM 90.3% | [10]; at 100.0 µM 98%

O=C(c1ccccc1)[C@H]1Nc2ccc(Cl)cc2[C@H]2OCCC[C@@H]12
inactive: [11]; at 1.2 µM -16% | [11]; at 3.7 µM -40% | [11]; at 11.0 µM -19% | [11]; at 33.0 µM 22% | [12]; at 1.2 µM -7% | [12]; at 3.7 µM -6% | [12]; at 11.0 µM -2% | [12]; at 33.0 µM 24% | [13]; at 1.2 µM -16% | [13]; at 3.7 µM -20% | [13]; at 11.0 µM -25% | [13]; at 33.0 µM -2% | [13]; at 100.0 µM 14% | [14]; at 1.2 µM -19% | [14]; at 3.7 µM -23% | [14]; at 11.0 µM -39% | [14]; at 33.0 µM 32% | [15]; at 1.2 µM -2% | [15]; at 3.7 µM -2% | [15]; [17] 7% | [15]; at 11.0 µM -6% | [15]; at 33.0 µM 33% | [15]; [18] 4% | [15]; at 50.0 µM 67.2% | [1]; at 1.2 µM -23% | [1]; at 3.7 µM -25% | [1]; [17] -13% | [1]; at 11.0 µM -25% | [1]; at 33.0 µM -6% | [1]; [18] 49% | [1]; at 50.0 µM 12.9% | [2]; at 1.2 µM -40% | [2]; at 3.7 µM -23% | [2]; at 11.0 µM -41% | [2]; at 33.0 µM 31% | [3]; [17] -18% | [3]; [18] 33% | [3]; at 50.0 µM 40.5% | [5]; [17] 33% | [5]; [18] 44% | [5]; at 50.0 µM 32.6% | [16]; at 1.2 µM -22% | [16]; at 3.7 µM -7% | [16]; [17] 12% | [16]; at 11.0 µM 34% | [6]; at 1.2 µM -15% | [6]; at 3.7 µM -15% | [6]; at 11.0 µM -16% | [6]; at 33.0 µM 17% | [7]; at 1.2 µM -19% | [7]; at 3.7 µM -31% | [7]; at 11.0 µM -34% | [7]; at 33.0 µM 32% | [8]; at 1.2 µM 7% | [8]; at 3.7 µM 11% | [8]; at 11.0 µM 18% | [8]; at 33.0 µM 57% | [9]; [17] -24% | [9]; [18] 1% | [9]; at 50.0 µM 25.9% | [10]; at 1.2 µM -13% | [10]; at 3.7 µM -11% | [10]; at 11.0 µM -10% | [10]; at 33.0 µM 31%
active: [11]; at 100.0 µM 86% | [12]; at 100.0 µM 88% | [14]; at 100.0 µM 88% | [15]; at 100.0 µM 91% | [1]; at 100.0 µM 90% | [2]; at 100.0 µM 83% | [16]; at 33.0 µM 86% | [16]; [18] 93% | [16]; at 50.0 µM 82.5% | [16]; at 100.0 µM 95% | [6]; at 100.0 µM 81% | [7]; at 100.0 µM 91% | [8]; at 100.0 µM 94% | [10]; at 100.0 µM 92%

NC(CS)C(=O)NCCNc1ccc(NCCNC(=O)C(N)CS)c2c1C(=O)c1c(O)ccc(O)c1C2=O (stereo not drawn)
inactive: [11]; at 1.2 µM -10% | [11]; at 3.7 µM 58% | [11]; at 100.0 µM 48% | [12]; at 1.2 µM -42% | [12]; at 3.7 µM -25% | [12]; at 11.0 µM -67% | [12]; at 33.0 µM 45% | [12]; at 100.0 µM 68% | [13]; at 1.2 µM -4% | [13]; at 3.7 µM 46% | [13]; at 11.0 µM 67% | [13]; at 100.0 µM 54% | [14]; at 1.2 µM 7% | [14]; at 3.7 µM 18% | [14]; at 11.0 µM 23% | [14]; at 100.0 µM 62% | [15]; at 1.2 µM 33% | [15]; at 3.7 µM 67% | [15]; at 100.0 µM 62% | [1]; at 1.2 µM -42% | [1]; at 3.7 µM -26% | [1]; [17] 2% | [1]; at 11.0 µM -11% | [1]; at 100.0 µM 65% | [2]; at 1.2 µM -55% | [2]; at 3.7 µM -47% | [2]; at 11.0 µM -43% | [2]; at 100.0 µM 57% | [3]; [17] 6% | [3]; [18] -32% | [4]; at 1.2 µM -4% | [4]; at 3.7 µM 4% | [4]; at 11.0 µM -10% | [4]; at 100.0 µM 56% | [16]; at 1.2 µM -29% | [16]; at 3.7 µM -21% | [16]; [17] 13% | [16]; at 11.0 µM -34% | [16]; [18] -54% | [16]; at 50.0 µM 68.2% | [16]; at 100.0 µM 51% | [6]; at 1.2 µM -19% | [6]; at 3.7 µM -57% | [6]; at 11.0 µM -63% | [6]; at 100.0 µM 64% | [7]; at 1.2 µM -34% | [7]; at 3.7 µM -35% | [7]; at 11.0 µM -33% | [7]; at 100.0 µM 62% | [8]; at 1.2 µM -23% | [8]; at 3.7 µM -36% | [8]; at 11.0 µM -27% | [8]; at 100.0 µM 63% | [9]; [17] 13% | [10]; at 1.2 µM 3% | [10]; at 3.7 µM -10% | [10]; at 11.0 µM -8% | [10]; at 100.0 µM 61%
active: [11]; at 11.0 µM 73% | [11]; at 33.0 µM 80% | [13]; at 33.0 µM 80% | [14]; at 33.0 µM 86% | [15]; [17] 75% | [15]; at 11.0 µM 81% | [15]; at 33.0 µM 85% | [15]; [18] 88% | [15]; at 50.0 µM 79.2% | [1]; at 33.0 µM 86% | [1]; [18] 89% | [1]; at 50.0 µM 76% | [2]; at 33.0 µM 81% | [3]; at 50.0 µM 78.7% | [4]; at 33.0 µM 84% | [16]; at 33.0 µM 81% | [6]; at 33.0 µM 81% | [7]; at 33.0 µM 85% | [8]; at 33.0 µM 84% | [9]; [18] 80% | [9]; at 50.0 µM 72.5% | [10]; at 33.0 µM 84%
